Compounds with a hit are over-represented: about 12% of the library has one in this group of screens.
PLK1 PBD inh: PLK1 (human) polo-box domain binding inhibition; AID 720504; Plk1 PBD binding of FITC phosphopeptide, fluorescence polarization; 2.8% of 360,000 active; P53350; Potency, µM, for inactives: max response, negative = inhibition, actives largely listed as inhibitors; also: potency is read from the fitted curve at half-maximal effect; series mostly up to about 57 µM; % is scaled to controls: 0 for no effect and ±100 for the full control effect; nearly all actives have a fitted effect of over 65% in size
HP1b chromo inh: inhibitors of HP1-beta chromodomain binding to methylated histone tails; P83916; 0.56% of 390,000 active; Potency, µM (top dose mostly 114 µM), inactives show top-dose activity change, negative = inhibition, actives largely listed as inhibitors; AlphaScreen HP1-beta / biotin-H3K9me3 peptide binding; also: potency is read from the fitted curve at half-maximal effect; nearly all actives have a fitted effect of over 70% in size
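Compound inhibition of the preformed complex between 50 nM HP1-beta and 50 nM biotinylated H3K9me3 peptide was read by AlphaScreen. Buffer was PBS pH 7.4 with 0.01% Tween-20. Incubations ran 30 min at room temperature, with 10 ug/mL donor/acceptor beads.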
BAZ2B block: inhibitors of human BAZ2B bromodomain | AlphaScreen BAZ2B-H3K14Ac peptide displacement | Potency, µM (doses to about 114 µM), for inactives: at the highest dose activity change, negative = inhibition, actives largely listed as inhibitors | AID 504333 | Q9UIF8 | 4.4% of 360,000 active; also: potency is read from the fitted curve at half-maximal effect; % is scaled to controls: 0 for no effect and ±100 for the full control effect; nearly all actives have a fitted effect of over 60% in size
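Protein-peptide AlphaScreen: BAZ2B 50 nM, b-H3K14Ac 50 nM, 1x PBS pH 7.4 + 0.01% Tween-20. Preincubation 30 min RT; cpd 30 min RT (top 110 uM); beads 20 min RT, light-protected.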
JMJD2A Tudor: JMJD2A Tudor domain (human) inhibition | O75164 | AlphaScreen JMJD2A-Tudor / H3K4me3 peptide binding | Potency, µM (highest dose often 114 µM), for the others: at the top dose activity change, negative = inhibition, actives largely listed as inhibitors | 4.4% of 390,000 active; also: potency is read from the fitted curve at half-maximal effect; % is scaled to controls: 0 for no effect and ±100 for the full control effect; nearly all actives have a fitted effect of over 50% in size
PI5P4K alpha inh: inhibitors of human PI5P4K alpha. PI5P4Kalpha enzyme, ADP-Glo luminescence, 60 min; active compounds read low. 1.2% of 330,000 active. max response, %. P48426; active = max response of -50% or lower; inconclusive = between -30% and -50%; inactive = -30% or higher; also: value at the top dose of about 77 µM; % is scaled to controls: 0 for no effect and ±100 for the full control effect
Target sequence (P48426 whole entry, looked up): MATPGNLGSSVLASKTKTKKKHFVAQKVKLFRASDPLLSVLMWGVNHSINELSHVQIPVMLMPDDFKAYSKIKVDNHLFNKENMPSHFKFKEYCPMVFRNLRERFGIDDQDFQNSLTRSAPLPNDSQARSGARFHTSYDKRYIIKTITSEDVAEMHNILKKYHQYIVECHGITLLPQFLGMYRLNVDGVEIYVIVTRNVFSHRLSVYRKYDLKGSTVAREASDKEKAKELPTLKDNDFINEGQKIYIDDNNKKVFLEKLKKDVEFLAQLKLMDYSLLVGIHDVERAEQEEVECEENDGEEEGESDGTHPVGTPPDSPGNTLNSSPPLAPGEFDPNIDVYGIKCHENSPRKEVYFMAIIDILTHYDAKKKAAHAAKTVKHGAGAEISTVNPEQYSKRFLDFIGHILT
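Enzyme plus substrate dispensed, test compounds pinned in, then ATP (5 microM final) added. After 60 min at RT, ADP-Glo reagent 1 for 45 min and reagent 2 for 30 min preceded luminescence imaging.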
G9a block: G9a (human) methyltransferase inhibition; Q96KQ7; G9a H3K9 monomethylation, AlphaScreen, 2 h; Potency, µM (titrated, usually from 102 µM), for the others: at the highest dose activity, negative = inhibition, actives largely listed as inhibitors; 8.8% of 350,000 active; AID 504332; also: potency is read from the fitted curve at half-maximal effect; % is scaled to controls: 0 for no effect and ±100 for the full control effect; nearly all actives have a fitted effect of over 75% in size
Target sequence (Q96KQ7 913-1193 limits assumed): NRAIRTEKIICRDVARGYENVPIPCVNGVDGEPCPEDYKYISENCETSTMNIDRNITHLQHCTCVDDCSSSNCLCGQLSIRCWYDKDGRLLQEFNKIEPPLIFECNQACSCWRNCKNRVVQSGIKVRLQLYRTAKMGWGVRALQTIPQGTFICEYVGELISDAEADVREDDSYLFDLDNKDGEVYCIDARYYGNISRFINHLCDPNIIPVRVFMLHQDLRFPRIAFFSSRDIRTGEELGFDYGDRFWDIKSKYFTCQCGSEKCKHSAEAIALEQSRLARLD
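Using a bead-based AlphaScreen, monomethylated H3K9 product from 2 h room-temperature reactions (G9a 20 nM, peptide 500 nM, SAM 20 uM) was detected with 0.5 ug/mL rabbit anti-H3K9me1 antibody.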
Numbers without * were called inactive; ? = inconclusive; . = no result given; ! = not active in a repeat; [ ] = dose if it differs, or a comment. Unless noted, calls follow the shape of the dose curve; as a rule, active = well fitted curve in the direction sought with a large enough effect; inconclusive = small, poorly fitted or top-dose-only effect, or another doubt; inactive = no such curve, though single readings can be large; an effect the other way counts as inactive or inconclusive.

SMILES	PLK1 PBD inh	HP1b chromo inh	BAZ2B block	JMJD2A Tudor	PI5P4K alpha inh	G9a block
Clc1ccccc1C(c1ccccc1)(c1ccccc1)n1ccnc1	-11.8%	-15.9%	22.4µM*	28.2µM*	-16.8	4.4%[59 µM]
O=C(c1ccncc1)N1CCC2(CC1)CN(c1ccncc1)C2	.	.	.	.	.	23.1%[12.7 µM]
O=C(Nc1nnc(S(=O)(=O)N2CCCCCC2)s1)c1ccccc1	-6.7%	49.5%	8.91µM*!	28.2µM*!	1.2	15.8µM*!
CCC1CCCCN1C(=O)c1ccc(OC2CCN(Cc3ccccn3)CC2)cc1 (stereo unspecified)	-2.3%	18.8%	-24.0%	-20.5%	2.4	17.8%
C=Cc1ccc(N=Cc2c(O)ccc3ccccc23)cc1	-10.7%	59.5%	6.2%	?	6.5	1.58µM*
O=C1C(=O)C(Cl)=C(Cl)C(Cl)=C1Cl	-28.3%	.	.	.	-54.1*	.
Nc1nc(NC(=O)C(Cl)(Cl)Cl)nn1-c1ccccc1	-8.4%	10.9%	8.91µM*	25.1µM*	-4.4	16.3%
Cn1c(C(=O)Nc2ccc3c(c2)OCCO3)cc2sccc21	-13.5%	-18.5%	?	?	.	50.1µM*
CC(C)=N/N=C1\NC(=O)C(C)S1 (stereo unspecified)	-1.9%	41.2%	-35.2%	-12.6%	0.1	12.2%
CCOc1ccc(N2CC(NC(=O)c3ccc(S(=O)(=O)N4CCCC4)cc3)CC2=O)cc1 (stereo unspecified)	.	-0.3%	0.8%	-15.3%	.	0.0%[59 µM]
CC1CCC/C(=N\NC(=O)Nc2ccccc2)C1 (stereo unspecified)	4.7%	29.4%	10.5%	-0.7%	-4.1	39.8µM*
CCOC(=O)CSc1nc2cc(OC)c(OC)cc2cc1C#N	.	24.6%[57 µM]	.	-9.2%[57.1 µM]	.	.
CCN1CCN(Cc2ccc(NC(=O)c3cc(NC(=O)c4ccno4)cc(OC)c3)cc2C(F)(F)F)CC1	-3.8%	14.4%	-30.4%	?	-3.4	-36.0%[59 µM]
CCOC(=O)c1c(NC(=O)CSc2ncccn2)sc2c1CCN(Cc1ccccc1)C2	23.8µM*	-13.9%	?	22.4µM*	-10.2	?
Oc1cccc(C=NN=C2c3ccccc3-c3ccccc32)c1	-0.7%	?	.	44.7µM*	36.1	.
CC(=O)N[C@@H](C)c1nc2ccccc2n1CCCN1CCN(c2nc(-c3ccc(C)cc3)cs2)CC1	-8.8%	-17.2%	?	?	-5.2	44.7µM*
O=C(NCC1CCCO1)c1cc([N+](=O)[O-])ccc1Cl (stereo unspecified)	0.0%	15.2%	2.4%	1.4%	0.6	50.1µM*
N#Cc1ccc(/C=C(\C(=O)C(=O)O)c2ccc3ccccc3n2)cc1	-12.6%	30.1%	79.4µM*	1.4%	7.8	-17.2%[12.7 µM]
CN1OC[C@@H]2CN[C@H](c3cccc(-c4ccccc4)c3)C[C@@H]21	-16.1%	11.3%	.	-21.0%	-21.7	.
Oc1c(CN2CCN(c3ccccc3)CC2)cc(Br)c2cccnc12	-2.7%	40.1%	?	-35.9%	-1.5	-9.1%[59 µM]
COc1ccc(NC(=O)c2oc3ccccc3c2NC(=O)C2CCCCC2)c(OC)c1	.	35.6%	-4.5%	-11.9%	.	-0.9%[59 µM]
CCOC(=O)CSc1nc(C)cc(C)n1	-6.7%	30.4%	9.5%	-11.9%	2.3	?
COc1ccc(NC(=O)C(C)NS(=O)(=O)c2ccccc2)cc1Cl (stereo unspecified)	-6.0%	29.5%	10.7%	-10.9%	-9.3	-3.3%[12.7 µM]
O=C(CSc1nc(-c2ccc(F)cc2)[nH]c1-c1ccc(F)cc1)Nc1ccc2c(c1)OCO2	.	46.0%	?	-13.4%	.	13.1%[59 µM]
O=C1C(Cl)=C(N2CCCCC2)C(=O)N1c1ccccc1Cl	-22.4%	125.5%	76.0%	46.7%	.	5.9%[12.7 µM]
SMILES	PLK1 PBD inh	HP1b chromo inh	BAZ2B block	JMJD2A Tudor	PI5P4K alpha inh	G9a block
S=C1NC2=C(CCCC2)C2(CCCCC2)N1	-6.9%	30.0%	-4.3%	-7.6%	0.8	7.08µM*
C[C@@H]1CC2[C@@H]3CC[C@H]4CC(=O)CC[C@]4(C)C3=CC[C@]2(C)[C@@]1(O)C(=O)CO (stereo partly specified)	2.1%	29.2%	-24.2%	-4.1%	-8.6	56.2µM*
O=C(c1cccs1)c1no[n+]([O-])c1C(=O)c1cccs1	?	-38.2%	?	?	-6.3	10µM*
C=C1CCN(C(C)C(=O)OCc2ccc(C)cc2)S(=O)(=O)c2ccccc21 (stereo unspecified)	.	94.1%	.	32.4%	.	.
Nc1ccn([C@@H]2O[C@H](CNCc3cc(Br)ccc3OCc3ccccc3)[C@@H](O)[C@H]2O)c(=O)n1	-12.1%	.	.	.	-1.2	.
COc1ccc(CNCc2c(F)cccc2F)cc1OC	-20.1%	-3.7%	-39.0%	3.98µM*	1.1	10µM*
Cc1cc(Br)ccc1OCCCCN1CCC(C)CC1	-7.5%	?	?	2.51µM*	-7.0	11.2µM*
CCOC(=O)C(C)Sc1nc2c(c(=O)[nH]c(=O)n2C)n1C/C=C(/C)Cl (stereo unspecified)	11.9µM*	-80.1%	-5.0%	?	?	7.08µM*
CCn1cnc2cc(NC(=O)c3cccs3)ccc21	-14.7%	18.7%	-17.4%	0.0%	-1.3	0.6%
C/C=C(\C)CN1CCN(c2cc(C)ccc2C)CC1	1.9%	?	-32.5%	5.62µM*	.	1.26µM*
CC(C)(C)NC(=S)NC(=O)C12CC3CCC(CC(C3)C1)C2	-3.3%	-15.2%	-38.4%	89.1µM*	-0.2	-8.6%[59 µM]
C=C(C)C(=O)Nc1cccc(C2=NOC3(C2)C[C@H](C(N)=O)N(C(=O)CC#N)C3)c1 (stereo partly specified)	-7.6%	?	39.8µM*	25.1µM*	-19.8	?
O=C(NCC(=O)c1ccccc1)OCc1ccc([N+](=O)[O-])cc1	3.4%	18.4%	-21.1%	-21.5%	-3.0	8.5%[0.501 µM]
COc1ccccc1C1/C(=C(\O)c2ccc3c(c2)OCCO3)C(=O)C(=O)N1CCCN(C)C (stereo unspecified)	.	.	0.0%	.	.	10.2%[59 µM]
CCOC(=O)c1sc(N2C(=O)c3oc4ccccc4c(=O)c3C2c2ccc(C(C)(C)C)cc2)nc1C (stereo unspecified)	.	4.9%	0.8%	-21.3%	.	3.9%[59 µM]
COC(=O)c1cc2oc3ccccc3c2n1Cc1nc(-c2ccccc2Cl)oc1C	.	31.4%	0.1%	-5.1%	.	-22.9%[59 µM]
COc1cc(NS(=O)(=O)c2ccc(NS(=O)(=O)c3ccc(NC(C)=O)cc3)cc2)nc(OC)n1	3.5%	17.9%	-27.2%	3.2%	-7.7	17.1%
Cn1ncc(Cl)c1C(=O)N1CCN(C23CC4CC(CC(C4)C2)C3)CC1	-15.3%	3.9%	-8.2%	89.1µM*	2.7	.
S=c1[nH]nc(-c2ccncc2)n1CC1CCCO1 (stereo unspecified)	-9.7%	-10.2%	-8.0%	44.7µM*	3.2	?
CC(Sc1nnc(NC2CCCCC2)s1)C(=O)Nc1ccc2c(c1)C(=O)c1ccccc1C2=O (stereo unspecified)	?	-17.3%	-35.9%	?	?	3.55µM*
CN(C)c1ccc(NC(=O)COC(=O)c2cc(Cl)ccc2[N+](=O)[O-])cc1	-10.4%	50.1µM*	35.5µM*	25.1µM*	3.0	6.31µM*
C#CCN1C(=O)C(O)(CC(=O)/C=C/c2ccco2)c2ccccc21 (stereo unspecified)	-6.6%	16.9%	?	-35.2%	-26.1	50.1µM*
CCOC(=O)c1sc2ccccc2c1S(=O)(=O)Nc1ccc(N(C)C)cc1	.	-25.4%	20µM*	12.6µM*	.	8.91µM*
